From PubChem BioAssay (Tox21)
Records with an inconclusive call do not appear. Calls of active or inactive are those of the source. Unless noted, the call rests on the fitted dose curve; in most records, active means well fitted curve in the direction sought with a large enough effect in the repeat runs; inconclusive means weak or mixed curves; inactive means flat fitted curve, though single readings scatter.

Experiments:
[1] = qHTS assay to test for compound auto fluorescence at 535 nm (green) in HEK293 cells (AID 720680)
[2] = qHTS assay to test for compound auto fluorescence at 460 nm (blue) in HEK293 cell free culture (AID 720681)
Summary of the method: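 Blue fluorescence (Ex 405/Em 460 nm, triamterene-equivalent) was read immediately after pin transfer of compound or DMSO into medium (DMEM, 10% FBS) without cells.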

[3] = qHTS assay to test for compound auto fluorescence at 535 nm (green) in HEK293 cell free culture (AID 720682)
Summary of the method: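 Green-channel intensity (Ex/Em 485/535 nm) was recorded from compound-treated wells containing only DMEM with 10% FBS. Fluorescein provided the equivalency standard.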

[4] = qHTS assay to test for compound auto fluorescence at 590 nm (red) in HEK293 cell free culture (AID 720683)
Summary of the method: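 Red-channel autofluorescence of compounds in culture medium (DMEM, 10% FBS), no cells, measured at 540/590 nm. Rose Bengal sodium is the reference fluorophore for equivalence.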

[5] = qHTS assay to test for compound auto fluorescence at 590 nm (red) in HepG2 cell free culture (AID 720684)
Summary of the method: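 Cell-free; medium MEM + 10% FBS; compound or DMSO added by pintool; read Ex 540/Em 590 nm; Rose Bengal sodium as red reference fluorophore.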

[6] = qHTS assay to test for compound auto fluorescence at 460 nm (blue) in HepG2 cell free culture (AID 720685)
Summary of the method: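 Cell-free plates of MEM plus 10% FBS received 23 nL compound or DMSO vehicle; blue-channel (405/460 nm) intensity scored against triamterene as reference fluorophore.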

[7] = qHTS assay to test for compound auto fluorescence at 535 nm (green) in HepG2 cell free culture (AID 720686)
[8] = qHTS assay to test for compound auto fluorescence at 460 nm (blue) in HepG2 cells (AID 720687)
Summary of the method: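 Blue-channel autofluorescence (Ex/Em 405/460 nm, triamterene-equivalent) was measured after 1 hr compound exposure at 37 C, 5% CO2. Cells were HepG2, plated overnight at 37 C in MEM plus 10% FBS.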

[9] = target: Glucocorticoid receptor (Homo sapiens) (UniProt P04150); assay: qHTS assay to identify small molecule agonists of the glucocorticoid receptor (GR) signaling pathway (AID 720691; active means well fitted activation curve with a large enough effect in the signal ratio in the repeat runs, not every such curve was filed as active; the % refers to the signal ratio)
Summary of the method: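 HeLa GR-bla reporter line; cells pre-incubated 4 h, compound in DMSO 18 h at 37 C; LiveBLAzer B/G FRET substrate 2 h RT; fluorescence intensity read-out.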

[10] = target: Glucocorticoid receptor (Homo sapiens) (UniProt P04150); assay: qHTS assay to identify small molecule antagonists of the glucocorticoid receptor (GR) signaling pathway (AID 720692; active means well fitted inhibition curve with a large enough effect in the signal ratio in the repeat runs, not every such curve was filed as active; the % refers to the signal ratio)
Summary of the method: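 Read-out: beta-lactamase FRET substrate fluorescence, 2 h at room temperature, in HeLa cells stably carrying a GRE-driven bla reporter. Compounds were co-incubated with 5 nM dexamethasone agonist (final) for 18 h at 37 C.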
On the % scale 0 is the no-effect control and ±100 the full control effect.

Chain of Glucocorticoid receptor (Homo sapiens) (P04150 whole entry, looked up): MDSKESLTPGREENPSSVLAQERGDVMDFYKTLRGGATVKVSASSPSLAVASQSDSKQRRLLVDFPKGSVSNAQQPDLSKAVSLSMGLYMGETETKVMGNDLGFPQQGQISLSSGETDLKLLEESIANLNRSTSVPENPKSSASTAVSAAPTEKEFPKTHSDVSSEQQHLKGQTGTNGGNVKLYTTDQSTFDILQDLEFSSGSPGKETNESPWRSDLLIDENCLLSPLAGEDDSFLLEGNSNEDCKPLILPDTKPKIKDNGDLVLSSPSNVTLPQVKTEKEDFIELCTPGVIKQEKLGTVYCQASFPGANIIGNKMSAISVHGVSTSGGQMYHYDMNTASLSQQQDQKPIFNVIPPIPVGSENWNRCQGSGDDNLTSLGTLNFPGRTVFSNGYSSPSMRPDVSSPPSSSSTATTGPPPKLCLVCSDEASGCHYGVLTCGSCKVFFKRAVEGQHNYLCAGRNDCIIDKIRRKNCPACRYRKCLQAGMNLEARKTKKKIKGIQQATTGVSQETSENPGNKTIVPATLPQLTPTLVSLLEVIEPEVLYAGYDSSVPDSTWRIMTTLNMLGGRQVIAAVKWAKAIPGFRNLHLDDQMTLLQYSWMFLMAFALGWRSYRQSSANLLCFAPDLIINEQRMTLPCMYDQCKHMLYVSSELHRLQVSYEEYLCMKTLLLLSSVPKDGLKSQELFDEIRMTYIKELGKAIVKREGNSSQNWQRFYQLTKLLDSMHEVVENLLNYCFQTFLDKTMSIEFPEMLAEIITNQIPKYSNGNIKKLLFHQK

CC[N+](C)(C)c1cccc(O)c1
inactive: outcome [1] | outcome [2] | outcome [3] | outcome [4] | outcome [5] | outcome [6] | outcome [7] | outcome [8]

NS(=O)(=O)c1ccccc1Cl
inactive: outcome [1] | outcome [2] | outcome [3] | outcome [4] | outcome [5] | outcome [6] | outcome [7]

Cc1c(O)cccc1O
inactive: outcome [1] | outcome [2] | outcome [3] | outcome [4] | outcome [5] | outcome [6] | outcome [7] | outcome [8]

CC(C)c1cc2c(cc1S(=O)(=O)O)[C@@]1(C)CCC[C@@](C)(C(=O)O)[C@@H]1CC2
inactive: outcome [1] | outcome [2] | outcome [3] | outcome [4] | outcome [5] | outcome [6] | outcome [7] | outcome [8]

CCCCCCCCCCCCN(CCCCCCCCCCCC)CCCCCCCCCCCC
inactive: outcome [1] | outcome [2] | outcome [3] | outcome [4] | outcome [5] | outcome [6] | outcome [7] | outcome [8]

C=C[Si](OC(=C)C)(OC(=C)C)OC(=C)C
inactive: outcome [1] | outcome [2] | outcome [3] | outcome [4] | outcome [5] | outcome [6] | outcome [7] | outcome [8]

CCC=O
inactive: outcome [1] | outcome [2] | outcome [3] | outcome [4] | outcome [5] | outcome [6] | outcome [7] | outcome [8]

CCCCCCCCCCCCCC=O
inactive: fluorescence, % of fluorescein [1] 0.0656% [at 3.72 µM] | fluorescence, % of fluorescent control [2] -0.0434% [at 3.72 µM] | activity change [3] -0.0074% [at 3.72 µM] | fluorescence, % of fluorescent control [4] 0.0516% [at 3.72 µM] | fluorescence, % of Rose Bengal [5] 0.0058% [at 3.72 µM] | fluorescence, % of fluorescent control [6] -0.0093% [at 3.72 µM] | fluorescence, % of fluorescein control [7] 0.0349% [at 3.72 µM]

CCCCCCOC(=O)CCCCC(=O)OCCCCCC
inactive: outcome [1] | outcome [2] | outcome [3] | outcome [4] | outcome [5] | outcome [6] | outcome [7] | outcome [8]

CCCCC(CC)COC(=O)c1ccccc1O (stereo unspecified)
inactive: outcome [1] | outcome [2] | outcome [3] | outcome [4] | outcome [5] | outcome [6] | outcome [7] | outcome [8] | Potency [9] | Potency [10]

Cc1cccn2c(=O)c(-c3nnn[nH]3)cnc12
inactive: outcome [1] | outcome [2] | outcome [3] | outcome [4] | outcome [5] | outcome [6] | outcome [7] | outcome [8] | Potency [9] | Potency [10]

C=COCC1CCC(CO)CC1 (stereo unspecified)
inactive: outcome [1] | outcome [2] | outcome [3] | outcome [4] | outcome [5] | outcome [6] | outcome [7] | outcome [8] | Potency [9] | Potency [10]

Nc1nc2c(ncn2COC(CO)CO)c(=O)[nH]1
inactive: outcome [1] | outcome [2] | outcome [3] | outcome [4] | outcome [5] | outcome [6] | outcome [7] | outcome [8] | Potency [9]

CCN(Cc1ccncc1)C(=O)C(CO)c1ccccc1 (stereo unspecified)
inactive: outcome [1] | outcome [2] | outcome [3] | outcome [4] | outcome [5] | outcome [6] | outcome [7] | outcome [8] | Potency [9]

CCOC(=O)c1ccc(C)cc1
inactive: outcome [1] | outcome [2] | outcome [3] | outcome [4] | outcome [5] | outcome [6] | outcome [7] | outcome [8] | Potency [9] | Potency [10]

C[C@](N)(Cc1ccc(O)cc1)C(=O)O
inactive: outcome [1] | outcome [2] | outcome [3] | outcome [4] | outcome [5] | outcome [6] | outcome [7] | outcome [8] | Potency [9]

CC/C=C\CC/C=C/CO
inactive: outcome [1] | outcome [2] | outcome [3] | outcome [4] | outcome [5] | outcome [6] | outcome [7] | outcome [8] | Potency [9] | Potency [10]

O=C1CCCCCCCCCCCN1
inactive: outcome [1] | outcome [2] | outcome [3] | outcome [4] | outcome [5] | outcome [6] | outcome [7] | outcome [8] | Potency [9] | Potency [10]

CCc1ccc(O)c(OC)c1
inactive: outcome [1] | outcome [2] | outcome [3] | outcome [4] | outcome [5] | outcome [6] | outcome [7] | outcome [8] | Potency [9] | Potency [10]

CCCN(CCC)CCc1cccc2c1CC(=O)N2
inactive: outcome [1] | outcome [2] | outcome [3] | outcome [4] | outcome [5] | outcome [6] | outcome [7] | outcome [8] | Potency [9]

CC(C)NCC(O)c1ccc(NS(C)(=O)=O)cc1 (stereo unspecified)
inactive: outcome [1] | outcome [2] | outcome [3] | outcome [4] | outcome [5] | outcome [6] | outcome [7] | outcome [8] | Potency [9] | Potency [10]

CC(C[N+](C)(C)C)OC(N)=O (stereo unspecified)
inactive: outcome [1] | outcome [2] | outcome [3] | outcome [4] | outcome [5] | outcome [6] | outcome [7] | outcome [8] | Potency [9] | Potency [10]

O=Cc1cccc([N+](=O)[O-])c1
inactive: outcome [1] | outcome [2] | outcome [3] | outcome [4] | outcome [5] | outcome [6] | outcome [7] | outcome [8] | Potency [9] | Potency [10]

COC(C)(C)CCCC(C)CC=O (stereo unspecified)
inactive: outcome [1] | outcome [2] | outcome [3] | outcome [4] | outcome [5] | outcome [6] | outcome [7] | outcome [8] | Potency [9] | Potency [10]

Cc1cc2c(cc1S(N)(=O)=O)S(=O)(=O)CCC2
inactive: outcome [1] | outcome [2] | outcome [3] | outcome [4] | outcome [5] | outcome [6] | outcome [7] | outcome [8] | Potency [9] | Potency [10]

CC(=O)OCC(CCn1cnc2cnc(N)nc21)COC(C)=O
inactive: outcome [1] | outcome [2] | outcome [3] | outcome [4] | outcome [5] | outcome [6] | outcome [7] | outcome [8] | Potency [9] | Potency [10]
